Experimental data reported in the supplement of paper PMC6089552.
Out of some 3,200 compounds screened, about 300 (9.4%) showed activity. This excerpt belongs to a sample that is enriched for actives. Values without a mark were called inactive.

Tested on: A673/TR/shEF
Test: cell viability (LOESS-normalised, relative to median of negative controls) (log2 ratio); higher = more viable cells (less compound effect), active = hit call of the paper (over 3 MAD below the median)
Details: treatment time: 72 h
Method in brief: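 Viability of A673/TR/shEF Ewing sarcoma cells was determined by CellTiter-Glo luminescence. The cells, at 1,500 per well in 384-well plates, were grown with or without doxycycline from 24 h before compound addition to switch on EWS-FLI1 shRNA knockdown, then exposed for three days to library compounds at two or more concentrations or to DMSO controls. Signals were LOESS-corrected plate by plate, normalised to the negative-control median and log2-transformed.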

[1] = 0.25 µM, library screen: screen1, EWS-FLI1 expression: high (no doxycycline)
[2] = 0.25 µM, library screen: screen1, EWS-FLI1 expression: low (doxycycline-induced shRNA knockdown)
[3] = 2.5 µM, library screen: screen1, EWS-FLI1 expression: high (no doxycycline)
[4] = 2.5 µM, library screen: screen1, EWS-FLI1 expression: low (doxycycline-induced shRNA knockdown)
[5] = 0.103 µM, library screen: screen3, EWS-FLI1 expression: high (no doxycycline)
[6] = 0.103 µM, library screen: screen3, EWS-FLI1 expression: low (doxycycline-induced shRNA knockdown)
[7] = 0.25 µM, library screen: screen2, EWS-FLI1 expression: high (no doxycycline)
[8] = 0.25 µM, library screen: screen2, EWS-FLI1 expression: low (doxycycline-induced shRNA knockdown)
[9] = 0.308 µM, library screen: screen3, EWS-FLI1 expression: high (no doxycycline)
[10] = 0.308 µM, library screen: screen3, EWS-FLI1 expression: low (doxycycline-induced shRNA knockdown)
[11] = 0.926 µM, library screen: screen3, EWS-FLI1 expression: high (no doxycycline)
[12] = 0.926 µM, library screen: screen3, EWS-FLI1 expression: low (doxycycline-induced shRNA knockdown)
[13] = 2.5 µM, library screen: screen2, EWS-FLI1 expression: high (no doxycycline)
[14] = 2.5 µM, library screen: screen2, EWS-FLI1 expression: low (doxycycline-induced shRNA knockdown)
[15] = 2.8 µM, library screen: screen3, EWS-FLI1 expression: high (no doxycycline)
[16] = 2.8 µM, library screen: screen3, EWS-FLI1 expression: low (doxycycline-induced shRNA knockdown)
[17] = 8.3 µM, library screen: screen3, EWS-FLI1 expression: high (no doxycycline)
[18] = 8.3 µM, library screen: screen3, EWS-FLI1 expression: low (doxycycline-induced shRNA knockdown)
[19] = 25 µM, library screen: screen3, EWS-FLI1 expression: high (no doxycycline)
[20] = 25 µM, library screen: screen3, EWS-FLI1 expression: low (doxycycline-induced shRNA knockdown)
[21] = 0.025 µM, library screen: screen1, EWS-FLI1 expression: high (no doxycycline)
[22] = 0.025 µM, library screen: screen1, EWS-FLI1 expression: low (doxycycline-induced shRNA knockdown)
[23] = 25 µM, library screen: screen1, EWS-FLI1 expression: high (no doxycycline)
[24] = 25 µM, library screen: screen1, EWS-FLI1 expression: low (doxycycline-induced shRNA knockdown)

COc1cc(OC)c(C2NC(=S)NC(C)=C2C(=O)Nc2cccc(Cl)c2)cc1OC (configuration not stated)
cell viability (log2) [1]: 0.0501 | cell viability (log2) [2]: 0.0639 | cell viability (log2) [3]: 0.0887 | cell viability (log2) [4]: 0.0905

NS(=O)(=O)c1ccc(-c2ccc(/C=C3/SC(=S)N(C4CCCCC4)C3=O)o2)cc1
cell viability (log2) [1]: 0.109 | cell viability (log2) [2]: 0.0623 | cell viability (log2) [3]: 0.167 | cell viability (log2) [4]: -0.0331

CC(=O)O[C@H]1C(=O)[C@@]2(C)[C@H]([C@H](OC(=O)c3ccccc3)[C@]3(O)C[C@H](OC(=O)[C@H](O)[C@@H](NC(=O)c4ccccc4)c4ccccc4)C(C)=C1C3(C)C)[C@]1(OC(C)=O)CO[C@@H]1C[C@@H]2O
cell viability (log2) [5]: -2.57 (active) | cell viability (log2) [6]: -0.853 (active) | cell viability (log2) [1]: -3.63 (active) | cell viability (log2) [2]: -1.46 (active) | cell viability (log2) [7]: -2.49 (active) | cell viability (log2) [8]: -0.868 (active) | cell viability (log2) [9]: -2.24 (active) | cell viability (log2) [10]: -0.787 (active) | cell viability (log2) [11]: -2.68 (active) | cell viability (log2) [12]: -0.947 (active) | cell viability (log2) [3]: -4.22 (active) | cell viability (log2) [4]: -1.51 (active) | cell viability (log2) [13]: -2.93 (active) | cell viability (log2) [14]: -1 (active) | cell viability (log2) [15]: -2.59 (active) | cell viability (log2) [16]: -1.11 (active) | cell viability (log2) [17]: -2.75 (active) | cell viability (log2) [18]: -1.03 (active) | cell viability (log2) [19]: -2.68 (active) | cell viability (log2) [20]: -1.1 (active)

CC(=O)O[C@@]12CO[C@@H]1C[C@H](O)[C@@]1(C)C(=O)[C@H](O)C3=C(C)[C@@H](OC(=O)[C@H](O)[C@@H](NC(=O)OC(C)(C)C)c4ccccc4)C[C@@](O)([C@@H](OC(=O)c4ccccc4)[C@H]21)C3(C)C
cell viability (log2) [5]: -2.68 (active) | cell viability (log2) [6]: -0.934 (active) | cell viability (log2) [9]: -2.8 (active) | cell viability (log2) [10]: -1.01 (active) | cell viability (log2) [11]: -2.92 (active) | cell viability (log2) [12]: -1.04 (active) | cell viability (log2) [15]: -2.83 (active) | cell viability (log2) [16]: -1.04 (active) | cell viability (log2) [17]: -2.98 (active) | cell viability (log2) [18]: -1.06 (active) | cell viability (log2) [19]: -2.84 (active) | cell viability (log2) [20]: -1.01 (active)

[Na+].[Na+].[Na+].[O]=[V]([O-])([O-])[O-]
cell viability (log2) [5]: 0.0642 | cell viability (log2) [6]: 0.11 | cell viability (log2) [9]: -0.00412 | cell viability (log2) [10]: 0.0414 | cell viability (log2) [11]: 0.0791 | cell viability (log2) [12]: 0.0822 | cell viability (log2) [15]: 0.0816 | cell viability (log2) [16]: 0.153 | cell viability (log2) [17]: 0.102 | cell viability (log2) [18]: 0.022 | cell viability (log2) [19]: 0.0273 | cell viability (log2) [20]: 0.0301

O=C(Nc1ccncc1)c1cc(-c2ccccc2)nc2ccccc12
cell viability (log2) [1]: 0.0994 | cell viability (log2) [2]: 0.0756 | cell viability (log2) [3]: 0.0606 | cell viability (log2) [4]: -0.00485

COC(=O)C[C@H]1C(C)(C)C(OC)=C2CC3=C4CC(=O)O[C@@H](c5ccoc5)[C@]4(C)CCC3[C@@]1(C)C2=O (some centres not stated)
cell viability (log2) [1]: 0.0817 | cell viability (log2) [2]: 0.1 | cell viability (log2) [3]: 0.101 | cell viability (log2) [4]: 0.109

Nc1ncnc2c1nc(Br)n2C1OC2COP(=O)(O)OC2C1O (configuration not stated)
cell viability (log2) [7]: 0.279 | cell viability (log2) [8]: 0.0361 | cell viability (log2) [13]: 0.103 | cell viability (log2) [14]: 0.0822

CC1=C(/C=C/C(C)=C/C=C/C(C)=C/C=C/C=C(C)/C=C/C=C(C)/C=C/[C@@]23O[C@]2(C)C[C@@H](O)CC3(C)C)C(C)(C)C[C@H](O)C1
cell viability (log2) [1]: 0.0858 | cell viability (log2) [2]: 0.0984 | cell viability (log2) [3]: 0.143 | cell viability (log2) [4]: 0.132

COc1ccc2c(c1)[C@@]1(C)CCC(=O)C[C@@H]1CC2
cell viability (log2) [1]: 0.0574 | cell viability (log2) [2]: 0.0238 | cell viability (log2) [3]: 0.0895 | cell viability (log2) [4]: 0.0859

CC(C)c1ccc2c(c1)CCC1C(C)(CN)CCCC21C (configuration not stated)
cell viability (log2) [1]: 0.0133 | cell viability (log2) [2]: -0.0819 | cell viability (log2) [3]: 0.122 | cell viability (log2) [4]: 0.00337

Fc1cccc(CN(C2=NCCN2)c2c(Cl)cccc2Cl)c1
cell viability (log2) [7]: 0.243 | cell viability (log2) [8]: 0.118 | cell viability (log2) [13]: 0.138 | cell viability (log2) [14]: 0.0968

CC(=O)/C=C/C1C(C)(O)CCC2C(C)(C)CCCC21C (configuration not stated)
cell viability (log2) [1]: 0.0886 | cell viability (log2) [2]: 0.136 | cell viability (log2) [3]: 0.148 | cell viability (log2) [4]: 0.139

Cc1nc(Nc2ncc(C(=O)Nc3c(C)cccc3Cl)s2)cc(N2CCN(CCO)CC2)n1
cell viability (log2) [5]: -0.00181 | cell viability (log2) [6]: -0.0394 | cell viability (log2) [9]: -0.125 | cell viability (log2) [10]: -0.364 | cell viability (log2) [11]: -0.395 (active) | cell viability (log2) [12]: -0.907 (active) | cell viability (log2) [15]: -0.393 (active) | cell viability (log2) [16]: -1.27 (active) | cell viability (log2) [17]: -0.457 (active) | cell viability (log2) [18]: -1.34 (active) | cell viability (log2) [19]: -0.706 (active) | cell viability (log2) [20]: -1.33 (active)

COc1cccc(C(=O)NCCN2CCN(c3ccc(Cl)cc3)CC2)c1
cell viability (log2) [7]: 0.184 | cell viability (log2) [8]: 0.2 | cell viability (log2) [13]: 0.0849 | cell viability (log2) [14]: 0.0867

O=C(O)c1cn(-c2ccccc2)nc1-c1ccc(F)cc1
cell viability (log2) [1]: 0.0839 | cell viability (log2) [2]: -0.00121 | cell viability (log2) [3]: 0.0458 | cell viability (log2) [4]: -0.135

NC(N)=NCCNS(=O)(=O)c1cccc2cnccc12
cell viability (log2) [21]: 0.216 | cell viability (log2) [22]: 0.0306 | cell viability (log2) [1]: 0.259 | cell viability (log2) [2]: 0.000334 | cell viability (log2) [7]: 0.159 | cell viability (log2) [8]: 0.0697 | cell viability (log2) [3]: -0.325 (active) | cell viability (log2) [4]: 0.117 | cell viability (log2) [13]: 0.11 | cell viability (log2) [14]: 0.0282 | cell viability (log2) [23]: -0.105 (active) | cell viability (log2) [24]: 0.0777

CNCCNS(=O)(=O)c1cccc2cnccc12
cell viability (log2) [21]: 0.0336 | cell viability (log2) [22]: 0.0964 | cell viability (log2) [1]: 0.0201 | cell viability (log2) [2]: 0.0846 | cell viability (log2) [7]: 0.191 | cell viability (log2) [8]: 0.0995 | cell viability (log2) [3]: -0.0144 | cell viability (log2) [4]: 0.076 | cell viability (log2) [13]: 0.114 | cell viability (log2) [14]: 0.037 | cell viability (log2) [23]: -0.0615 | cell viability (log2) [24]: -0.521

O=S(=O)(NCCNC/C=C/c1ccc(Br)cc1)c1cccc2cnccc12
cell viability (log2) [21]: 0.026 | cell viability (log2) [22]: 0.000211 | cell viability (log2) [1]: 0.096 | cell viability (log2) [2]: 0.0474 | cell viability (log2) [7]: 0.108 | cell viability (log2) [8]: 0.000615 | cell viability (log2) [3]: 0.0846 | cell viability (log2) [4]: -0.0121 | cell viability (log2) [13]: 0.194 | cell viability (log2) [14]: 0.0705 | cell viability (log2) [23]: 0.00409 | cell viability (log2) [24]: 0.217

NCCNS(=O)(=O)c1cccc2cnccc12
cell viability (log2) [21]: 0.261 | cell viability (log2) [22]: -0.0195 | cell viability (log2) [1]: 0.263 | cell viability (log2) [2]: -0.0436 | cell viability (log2) [7]: 0.125 | cell viability (log2) [8]: 0.144 | cell viability (log2) [3]: -0.101 (active) | cell viability (log2) [4]: 0.0153 | cell viability (log2) [13]: 0.077 | cell viability (log2) [14]: 0.0865 | cell viability (log2) [23]: -0.0355 | cell viability (log2) [24]: 0.14
